High-throughput results from PubChem.
Hits are enriched below; roughly 0.53% of the tested compounds scored in any of these assays.
PGK inhibitor – T. brucei PGK inhibition; P07378; PGK/GAPDH coupled, Kinase-Glo luminescence, 60 min; Potency, µM (highest dose often 57.5 µM), for inactives: at the top dose activity change, negative = inhibition, hits mostly inhibitors; 380,000 compounds, 0.043% hits; note: potency is the fitted concentration of half-maximal effect; nearly all actives have a fitted effect of over 60% in size
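Luminescent ATP detection (Kinase-Glo Plus) follows a 60-minute room-temperature incubation, with wells lacking PGK as controls. Buffer: 100 mM TEA (pH 7.6), 5 mM MgCl2, 0.01% Tween-20. Coupling enzyme GAPDH (100 nM final) supplies unstable 1,3-BPG in-well.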
USP1-UAF1 inh – inhibitors of human USP1/UAF1 deubiquitinase; recombinant USP1/UAF1, Ub-Rhodamine cleavage fluorescence; Potency, µM (doses to about 57.1 µM), for inactives: at the top dose activity change, negative = inhibition, usual class: inhibitors; 390,000 compounds, 0.23% hits; note: potency is the fitted concentration of half-maximal effect; nearly all actives have a fitted effect of over 60% in size
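USP1/UAF1 complex at 1 nM was preincubated with compound for 15 min at room temperature, then Ub-Rho substrate (150nM final) was added. Fluorescence (480/540 nm) was read kinetically, 6 reads every 60 seconds.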
PI4K2A inh – blocks human PI4K2A kinase activity; purified PI4K2A, ADP-Glo luminescence, 1 h; stronger effect = lower value; activity change, negative = inhibition, % at 76.9 µM; 420,000 compounds, 0.13% hits; in the data active = activity change below about -50%; inconclusive = mostly about -30% to -49%;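 note: -100% = wells without enzyme as full effect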
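ADP-Glo luminescence measured ADP generated by PI4K2A enzyme (4 ug/mL before mixing) with 1.2 mM PI substrate (pre-mix) and 300 microM ATP (pre-mix). Tris pH7.5 buffer with MgCl2, Triton X-100; 1 h reaction at ambient temperature.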
GLS inhibitor – inhibitors of human glutaminase (GLS) | O94925 | GLS enzymatic activity, qHTS titration | Potency, µM (titrated, usually from 45.5 µM), without a hit: top-dose activity change, negative = inhibition, usual class: inhibitors | 410,000 compounds, 0.21% hits | AID 624170; note: potency is the fitted concentration of half-maximal effect
Target sequence (O94925 whole entry, looked up): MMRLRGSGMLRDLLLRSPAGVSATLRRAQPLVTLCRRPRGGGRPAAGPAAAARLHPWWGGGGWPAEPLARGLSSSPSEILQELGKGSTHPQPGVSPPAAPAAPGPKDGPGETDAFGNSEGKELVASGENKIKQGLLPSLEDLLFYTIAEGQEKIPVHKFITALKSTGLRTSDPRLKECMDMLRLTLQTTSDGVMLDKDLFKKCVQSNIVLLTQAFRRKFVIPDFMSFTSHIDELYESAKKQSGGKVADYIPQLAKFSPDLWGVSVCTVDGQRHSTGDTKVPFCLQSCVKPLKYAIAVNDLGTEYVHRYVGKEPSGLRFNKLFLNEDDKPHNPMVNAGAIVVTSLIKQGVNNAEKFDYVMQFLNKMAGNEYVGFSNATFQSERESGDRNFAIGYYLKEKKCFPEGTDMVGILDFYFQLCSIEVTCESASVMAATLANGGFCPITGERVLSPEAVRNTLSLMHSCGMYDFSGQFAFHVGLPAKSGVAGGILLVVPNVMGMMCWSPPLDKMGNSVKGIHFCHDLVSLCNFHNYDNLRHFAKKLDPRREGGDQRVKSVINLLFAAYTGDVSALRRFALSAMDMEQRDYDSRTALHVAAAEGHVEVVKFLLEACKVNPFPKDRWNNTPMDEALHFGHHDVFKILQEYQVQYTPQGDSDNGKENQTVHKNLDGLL
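Compounds were pin-transferred onto hKGA, after which L-glutamine (1 mM solution) and a detection mix of glutamate oxidase, HRP and Amplex Red were added. Initial and 30 min RT fluorescence reads were collected.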
* hit, by the source's call; ! = not active in a repeat. Unless noted, calls come from the whole dose curve; as a rule, active = well fitted curve in the direction sought with a large enough effect; inconclusive = small, poorly fitted or top-dose-only effect, or another doubt; inactive = no such curve, though single readings can be large; an effect the other way counts as inactive or inconclusive. Unless noted, % is set by controls: 0 for no effect and ±100 for the full control effect.

Results for CCOc1ccc(/C=C(\C#N)C(=O)Nc2cccnc2)cc1 ?
PGK inhibitor: -8%; USP1-UAF1 inh: -20%; PI4K2A inh: 5; GLS inhibitor: -17%

Results for Cc1ccc(C)c(OCCCC(C)(C)C(=O)O)c1 ?
PGK inhibitor: -2%; USP1-UAF1 inh: -8%; PI4K2A inh: -62*!; GLS inhibitor: 8%

How did CCOC(=O)C1=C(C)N[C@@]2(O)c3ccccc3C(=O)[C@@]12O do in these assays?
PGK inhibitor: 6%; USP1-UAF1 inh: -21%; PI4K2A inh: -11; GLS inhibitor: 6%

How did O=S(=O)(O)c1ccc(O)c2cc(Nc3ccccc3)ccc12 do in these assays?
PGK inhibitor: 5µM*; USP1-UAF1 inh: 13µM*; PI4K2A inh: inconclusive; GLS inhibitor: 2.2µM*

What do the screens show for `Oc1ccc(/C=N/N=C/c2ccc(O)c(O)c2)cc1O`?
PGK inhibitor: inconclusive; USP1-UAF1 inh: -17%; PI4K2A inh: 0; GLS inhibitor: inconclusive

Results for Cc1[nH]c(=O)[nH]c(=O)c1/C=N/NC(=O)[C@H](CC(C)C)NC(=O)OC(C)(C)C ?
PGK inhibitor: 0%; USP1-UAF1 inh: -21%; PI4K2A inh: -2; GLS inhibitor: -1%

Results for C[C@@H]1C[C@H]2[C@@H]3CCC4=CC(=O)C=C[C@]4(C)[C@@]3(F)[C@@H](O)C[C@]2(C)[C@@]1(O)C(=O)COC(=O)c1ccncc1 ?
PI4K2A inh: -1

Results for O=C1C2C3C=CC(C3)C2C(=O)N1Cc1ccccc1 (stereo unspecified) ?
PGK inhibitor: -5%; USP1-UAF1 inh: -14%; PI4K2A inh: 7; GLS inhibitor: -4%

How did CC[n+]1c(/C=C/C=C/N(C(C)=O)c2ccccc2)sc2ccccc21 do in these assays?
PGK inhibitor: -8%; USP1-UAF1 inh: 32µM*; PI4K2A inh: -23; GLS inhibitor: -5%

How did COc1ccc(O)c(C(c2c(C)[nH][nH]c2=O)c2c(C)[nH][nH]c2=O)c1 do in these assays?
PGK inhibitor: -5%; USP1-UAF1 inh: inconclusive; PI4K2A inh: -62*; GLS inhibitor: inconclusive

What do the screens show for `C[C@@H]1O[C@@]2(CS1)CN1CCC2CC1`?
GLS inhibitor: 0%

What do the screens show for `CC(=O)c1cccc(OCC(=O)N(C)CC(=O)NCc2ccco2)c1`?
PGK inhibitor: 14µM*; USP1-UAF1 inh: -22%; PI4K2A inh: -27; GLS inhibitor: 13µM*

How did CCOC1=C2CN(S(=O)(=O)c3ccc(C)cc3)[C@H](c3cccc4ccccc34)C[C@H]2C(C#N)(C#N)C(C#N)(C#N)C1 do in these assays?
PI4K2A inh: -11; GLS inhibitor: -11%

Results for CCN(CC)c1ccc2cc(NC(=O)CCC(=O)O)c(=O)oc2c1 ?
USP1-UAF1 inh: 28µM*; PI4K2A inh: -1; GLS inhibitor: 60%

How did Cc1nc([N+](=O)[O-])cn1-c1ccc([N+](=O)[O-])cc1 do in these assays?
PI4K2A inh: 1; GLS inhibitor: -1%

What do the screens show for `CCOc1ccc(C(c2c(C)[nH]n(-c3ccccc3)c2=O)c2c(C)[nH]n(-c3ccccc3)c2=O)cc1OC`?
PGK inhibitor: 11%; USP1-UAF1 inh: -26%; PI4K2A inh: -58*; GLS inhibitor: 25%

Results for COc1ccccc1N(C(=O)CCl)c1cn(C(C)=O)c2ccccc12 ?
PGK inhibitor: 5%; USP1-UAF1 inh: -6%; PI4K2A inh: 17; GLS inhibitor: 3%

Results for N=C1/C(=C\c2coc3ccccc3c2=O)C(=O)N=C2SC=CN12 ?
PGK inhibitor: -4%; USP1-UAF1 inh: 28µM*; PI4K2A inh: -7; GLS inhibitor: 20%

What do the screens show for `COC(=O)c1c(C)sc(-c2c(-c3ccc4c(c3)OCCO4)[nH]c3c2c(=O)n(C)c(=O)n3C)c1O`?
USP1-UAF1 inh: -13%; PI4K2A inh: 6; GLS inhibitor: -1%

What do the screens show for `Oc1ccccc1N=Cc1sc2ccccc2c1Cl`?
PGK inhibitor: 0%; USP1-UAF1 inh: -7%; PI4K2A inh: -7; GLS inhibitor: 22%

Results for Nc1cccc2c(O)cc(S(=O)(=O)O)cc12 ?
PGK inhibitor: 18µM*; USP1-UAF1 inh: 25µM*; PI4K2A inh: inconclusive; GLS inhibitor: 2.8µM*

What do the screens show for `Nc1ccc(O)c([N+](=O)[O-])c1`?
PGK inhibitor: -3%; USP1-UAF1 inh: -20%; PI4K2A inh: -2; GLS inhibitor: 40µM*!

How did CCCc1ncc(C(=O)O)s1 do in these assays?
PI4K2A inh: 0

Results for CC1=C(C(=O)Nc2ccccc2C)C(c2ccccn2)n2nc(SCc3ccccc3F)nc2N1 (stereo unspecified) ?
PGK inhibitor: -2%; USP1-UAF1 inh: -10%; PI4K2A inh: -8; GLS inhibitor: -8%

Results for Nc1ccc(OC(=O)Nc2ccc(O)cc2)cc1 ?
PGK inhibitor: -2%; USP1-UAF1 inh: inconclusive; PI4K2A inh: inconclusive; GLS inhibitor: 14µM*

What do the screens show for `COc1ccc2c(CNCCc3ccccc3OC)c(C(=O)O)n(Cc3ccc(F)cc3Cl)c2c1`?
PGK inhibitor: inactive; USP1-UAF1 inh: -20%; PI4K2A inh: 5; GLS inhibitor: 0%

What do the screens show for `O=[N+]([O-])c1ccccc1C1Nc2cccc3cccc(c23)N1`?
PGK inhibitor: -11%; USP1-UAF1 inh: -25%; PI4K2A inh: -20; GLS inhibitor: 8.9µM*

How did O=C1CCCc2c(O)cccc21 do in these assays?
PI4K2A inh: -4

How did O=C(c1ccc(Cl)cc1)C1C2C(=O)N(c3ccccc3)C(=O)C2C2CCCN21 (stereo unspecified) do in these assays?
PGK inhibitor: -8%; USP1-UAF1 inh: -7%; PI4K2A inh: 2; GLS inhibitor: -7%

What do the screens show for `CC(=NNC(=O)c1ccncc1)c1ccccc1O`?
PGK inhibitor: -9%; USP1-UAF1 inh: -6%; PI4K2A inh: 2; GLS inhibitor: -1%

What do the screens show for `CCOC(=O)/C(=C\C=C1/Sc2cc(OCC)c(OCC)cc2N1CC)C(C)=O`?
PGK inhibitor: 4%; USP1-UAF1 inh: 25µM*; PI4K2A inh: -15; GLS inhibitor: inconclusive

How did CN(C)S(=O)(=O)c1ccc2c(c1)/C(=C/c1cc3c([nH]1)CCCC3)C(=O)N2 do in these assays?
PGK inhibitor: 6%; USP1-UAF1 inh: 32µM*; PI4K2A inh: 1; GLS inhibitor: -2%
